From PubChem BioAssay AID493170 (National Center for Advancing Translational Sciences (NCATS), 2011) come the findings set out here.

Results filed as inconclusive are left out. Where a call stands in place of a potency, no number is given. Activity calls are given as the source filed them. The call rests on the fitted dose curve; in most records, active means well fitted inhibition curve with a large enough effect; inconclusive means small, poorly fitted or top-dose-only effect, or effect the other way; inactive means flat fitted curve, though single readings scatter.
Potency means the concentration at half of the fitted maximal effect.

Ubiquitin carboxyl-terminal hydrolase 2 (Homo sapiens), sequence (O75604 whole entry, looked up): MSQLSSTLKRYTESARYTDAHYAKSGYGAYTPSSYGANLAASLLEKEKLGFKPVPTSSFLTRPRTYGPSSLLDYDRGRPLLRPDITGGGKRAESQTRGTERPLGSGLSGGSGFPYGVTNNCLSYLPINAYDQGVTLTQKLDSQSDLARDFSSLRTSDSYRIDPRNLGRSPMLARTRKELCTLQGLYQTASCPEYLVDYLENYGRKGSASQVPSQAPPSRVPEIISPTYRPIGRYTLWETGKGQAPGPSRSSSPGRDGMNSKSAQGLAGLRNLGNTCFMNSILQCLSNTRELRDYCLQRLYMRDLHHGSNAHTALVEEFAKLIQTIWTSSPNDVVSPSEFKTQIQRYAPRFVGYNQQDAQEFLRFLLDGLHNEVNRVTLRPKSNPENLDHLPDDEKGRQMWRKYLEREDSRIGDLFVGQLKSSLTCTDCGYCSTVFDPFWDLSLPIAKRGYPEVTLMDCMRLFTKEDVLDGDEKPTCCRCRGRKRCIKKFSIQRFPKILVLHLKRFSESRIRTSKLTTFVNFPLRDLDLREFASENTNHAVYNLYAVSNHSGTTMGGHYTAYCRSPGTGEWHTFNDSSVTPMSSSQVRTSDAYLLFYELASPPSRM

This test has as its target Ubiquitin carboxyl-terminal hydrolase 2 (Homo sapiens) (UniProt O75604). Description: Ub-rhodamine 110 based assay for inhibitors Ubiquitin-specific Protease USP2a. Further: nearly all actives have a fitted effect of over 50% in size. The conditions noted are these: USP2a Ub-rhodamine110 cleavage, fluorescence; series mostly up to 38.3 µM. The essentials:
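Kinetic fluorescence (485/531 nm) read each minute over 7 min after adding Ub-Rhod110 (150 nM final) to USP2a (5 nM final). The enzyme had 30 min RT exposure to compounds beforehand in Tris pH 8.0 buffer with CaCl2, CHAPS and beta-ME.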
As to `COc1ccc(/C=C2\SC(=O)N(CCC(=O)Nc3ccc(S(=O)(=O)Nc4nccs4)cc3)C2=O)cc1`, the Potency is 10 µM (active).
On to `O=c1c2c3nc4ccccc4nc3n(Cc3ccccc3)c2ncn1Cc1ccco1`, for which the Potency is 11.2 µM (active).
Regarding `Cn1ccc(=Nc2ccc(NC(=O)c3ccc(N=c4ccn(C)c5ccc([N+](=O)[O-])cc45)cc3)cc2)cc1`, the Potency entry is “inactive”.
On to `CC1(C)CC(=O)C=C(NCc2cccs2)C1`, for which the Potency entry is “inactive”.
For `C=C(CCC(=O)c1ccccc1)C(=O)c1ccccc1`, the Potency result was “inactive”.
As to `C=CC[C@H](CC(=O)N(CCO)Cc1ccccc1)C(=O)N[C@H](C)COC(=O)[C@@H](CC=C)CC(=O)OC(C)(C)C`, the Potency entry is “inactive”.
For the compound `O=C(COc1ccccc1)Nc1nnc(-c2ccc(Cl)s2)o1`, the Potency result was “inactive”.
For `C=CCOc1cccc(C2C(C(=O)c3ccco3)=C(O)C(=O)N2CCN(CC)CC)c1` (configuration not stated), the Potency entry was “inactive”.
`Cc1ccc(-c2ccc(CCC(=O)O)n2NC(=O)c2cccs2)cc1`: the Potency result is “inactive”.
Take `Cc1cc(C(=O)NCc2ccco2)on1`: the Potency result is “inactive”.
The value for `CC(C)(C)C1C=C(Sc2ccccc2)C(=O)O1` (configuration not stated) was “inactive”; that for `c1ccc(CN2CCN(CCOCCOc3cccc4ccccc34)CC2)cc1` was “inactive”; that for `COc1cc(C(=O)OCC(=O)Nc2c(F)c(F)c(F)c(F)c2F)cc(OC)c1OC` was “inactive”.
The value for `Cc1ccc(NC(=O)CSc2nnc(COc3ccc(C#N)cc3)n2-c2ccccc2)cc1C` was “inactive”.
The value for `CSC1=NCCN1C(=O)Cc1ccc(F)cc1` was “inactive”.
For `CCN1C(=O)C(NC(C)=O)c2cc(OC)ccc21` (configuration not stated), the Potency result is “inactive”.
For the compound `O=C(O)C(Cc1ccccc1)N1C(=O)/C(=C/C=C/c2ccco2)SC1=S` (configuration not stated), the Potency was 11.2 µM (active).
